Consider 39 molecules from PubChem BioAssay (Tox21).

Several values for one entry are separate records, joined by “and”; a condition that tells them apart may be missing. Identical values can stand only once. Records with an inconclusive call do not appear. Where a call stands in place of a potency, no number is given. A structure can be active in one record and inactive in another. Activity calls are given as the source filed them. Calls come from the whole dose curve.
Note: nearly all actives have a fitted effect of over 35% in size.

Chain of Gonadotropin-releasing hormone receptor (Homo sapiens) (P30968 whole entry, looked up): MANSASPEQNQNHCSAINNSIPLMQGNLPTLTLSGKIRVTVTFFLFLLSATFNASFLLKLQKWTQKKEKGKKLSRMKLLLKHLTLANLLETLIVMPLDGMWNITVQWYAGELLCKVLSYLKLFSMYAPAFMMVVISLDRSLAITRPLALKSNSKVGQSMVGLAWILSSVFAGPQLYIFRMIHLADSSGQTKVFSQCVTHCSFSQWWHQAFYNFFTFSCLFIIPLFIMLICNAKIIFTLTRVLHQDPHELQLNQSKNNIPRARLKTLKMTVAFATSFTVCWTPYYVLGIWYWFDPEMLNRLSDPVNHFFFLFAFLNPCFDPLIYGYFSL

Tested on in the first experiment: not listed separately
The experiment can be described thus: Nuclear factor erythroid 2-related factor 2/antioxidant responsive element (Nrf2/ARE) small molecule agonists: luciferase reporter gene qHTS assay in human keratinocytes (AID 1919969). Note: potency is the fitted concentration of half-maximal effect. Conditions: KeratinoSens HaCaT ARE-luciferase, luminescence, 24 h; series mostly up to 92.4 µM. Background: Reporter assays use an easily measured gene product as a stand-in for the process of interest.
Regarding `Cc1cc(CCC(=O)OCCOCCOCCOC(=O)CCc2cc(C)c(O)c(C(C)(C)C)c2)cc(C(C)(C)C)c1O`, the Potency result was “inactive”.
Same read-out and setting: next, `COCCCOc1ccnc(CS(=O)c2nc3ccccc3[nH]2)c1C` (stereo not drawn): 30.5 µM (active).
Still for that read-out and setting: for `CC(C)(c1ccc(O)cc1)c1ccc(O)cc1` the value was “inactive and 62.2 µM (active)”.
The same measure, in the same setting: next, `C[Si](C)O[Si](C)(C)O[Si](C)(C)O[Si](C)C`: “inactive”; `C[C@H]1C[C@H](O)c2ccsc2S1(=O)=O`: “inactive”; `CC1=CCC(C(C)(C)O)CC1` (stereo not drawn): “inactive”.
On to `CCC(C)=O`, for which the Potency entry was “inactive”.
The same measure, in the same setting: for `N=c1nc(N2CCCCC2)cc(N)n1O` the value was “inactive”; for `CC(C)CCCC(C)N` (stereo not drawn), “inactive”; for `COc1ccc2c(c1)CCCC2=O`, “inactive”.
The same measure, in the same setting: next, `CC1=CCC(O)(C(C)C)CC1` (stereo not drawn): “inactive”.
Still for that read-out and setting: for `CCCCCCCC(=O)[O-].CCCCCCCC(=O)[O-].[Zn+2]` the value was “inactive”; for `Nc1nc(N)c2nc(-c3ccccc3)c(N)nc2n1`, “inactive”; for `COC(=O)c1ccccc1C(=O)c1ccc(OCCN2CCCCC2)cc1`, “inactive”.
Turning to `c1coc(CNc2ncnc3nc[nH]c23)c1`, the Potency result was “inactive”.
For the molecule `CC1=C(O)C(=O)C(C)O1` (stereo not drawn), the Potency entry is “inactive”.
`Cc1[nH]cnc1-c1ccc(Cl)cc1`: the Potency result is “inactive”.
On the same count and under the same terms, next, `C1CCCC1`: “inactive”; `CCCC(=O)CC`: “inactive”; `Oc1ccc(Cl)cc1Sc1cc(Cl)ccc1O`: 15.3 µM (active) and inactive.
As for `CCOCOCC`, the Potency entry is “inactive”.
Still for that read-out and setting: for `CCCC1O[C@@H]2C[C@H]3[C@@H]4CCC5=CC(=O)C=C[C@]5(C)[C@H]4[C@@H](O)C[C@]3(C)[C@]2(C(=O)CO)O1` (stereo partly drawn) the value was “inactive”.
The same measure, in the same setting: next, `C1C[C@@H]2[C@H]3CC[C@H](C3)[C@@H]2C1`: “inactive”; `CC(C)C(=O)c1ccccc1`: “inactive”; `Cc1c(C)c2c(c(C)c1O)CCC(C)(COc1ccc(CC3SC(=O)NC3=O)cc1)O2` (stereo not drawn): “inactive”.
`Cc1nc2ccccc2s1`: the Potency result is “inactive”.
On to `COCCOCCOCCOCCOCCO`, for which the Potency result is “inactive”.
On the same count and under the same terms, next, `O=C(O)c1cc(-c2ccccc2)nc2ccccc12`: “inactive”; `COc1cc(C(=S)N2CCOCC2)ccc1O`: “inactive”.
For `O=C(O)CCCCCCCCCCCC(=O)O`, the Potency entry is “inactive”.
The same measure, in the same setting: for `O=S(=O)(O)c1cccc2ccccc12` the value was “inactive”; for `COC(=O)CCCCC(=O)O`, “inactive”.
With `CN(CCOc1ccc(CC2SC(=O)NC2=O)cc1)c1ccccn1` (stereo not drawn), the Potency result is “inactive”.
As to `O=C(c1ccc(O)cc1O)c1ccc(O)cc1O`, the Potency entry is “inactive”.
On to `O=C(CCNNC(=O)c1ccncc1)NCc1ccccc1`, for which the Potency result is “inactive”.
On the same count and under the same terms, for `O=C(O)c1cc(O)c(O)c(O)c1` the value was “inactive”.
Same read-out and setting: for `NCCc1ccc(O)c(O)c1` the value was “inactive”.
Still for that read-out and setting: next, `O=C(O)c1ccc(CO)o1`: “inactive”.
`O=C(O)CSCC(=O)NC1CCSC1=O` (stereo not drawn): the Potency result is “inactive”.

The next experiment concerns the target Gonadotropin-releasing hormone receptor (Homo sapiens) (UniProt P30968). The experiment can be described thus: Human gonadotropin-releasing hormone receptor (GnRHR) small molecule agonists, calcium flux assay in GnRHR-HEK293 cells (AID 1920063). Conditions: calcium flux fluorescence, agonist mode; series mostly up to 57.6 µM. Summed up: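 Fluorescence kinetics (480 nm excitation, 540 nm emission; 3 min, 1 s steps) report calcium mobilisation in human GnRHR-HEK293 cells in agonist mode. Dye incubation: 1 h, 37 C.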
For orientation: A change in cytosolic calcium serves as a functional read-out for many receptors and channels.
For `Cc1cc(CCC(=O)OCCOCCOCCOC(=O)CCc2cc(C)c(O)c(C(C)(C)C)c2)cc(C(C)(C)C)c1O`, the Potency result is “inactive”.
Same read-out and setting: next, `COCCCOc1ccnc(CS(=O)c2nc3ccccc3[nH]2)c1C` (stereo not drawn): “inactive”; `CC(C)(c1ccc(O)cc1)c1ccc(O)cc1`: “inactive”; `C[Si](C)O[Si](C)(C)O[Si](C)(C)O[Si](C)C`: “inactive”.
Still for that read-out and setting: for `C[C@H]1C[C@H](O)c2ccsc2S1(=O)=O` the value was “inactive”.
On the same count and under the same terms, next, `CC1=CCC(C(C)(C)O)CC1` (stereo not drawn): “inactive”.
With `CCC(C)=O`, the Potency result was “inactive”.
Still for that read-out and setting: next, `N=c1nc(N2CCCCC2)cc(N)n1O`: “inactive”.
The same measure, in the same setting: for `CC(C)CCCC(C)N` (stereo not drawn) the value was “inactive”.
On the same count and under the same terms, next, `COc1ccc2c(c1)CCCC2=O`: “inactive”; `CC1=CCC(O)(C(C)C)CC1` (stereo not drawn): “inactive”; `CCCCCCCC(=O)[O-].CCCCCCCC(=O)[O-].[Zn+2]`: “inactive”.
For `Nc1nc(N)c2nc(-c3ccccc3)c(N)nc2n1`, the Potency entry was “inactive”.
Still for that read-out and setting: next, `COC(=O)c1ccccc1C(=O)c1ccc(OCCN2CCCCC2)cc1`: “inactive”; `c1coc(CNc2ncnc3nc[nH]c23)c1`: “inactive”.
On the same count and under the same terms, for `CC1=C(O)C(=O)C(C)O1` (stereo not drawn) the value was “inactive”.
Still for that read-out and setting: for `Cc1[nH]cnc1-c1ccc(Cl)cc1` the value was “inactive”.
As to `C1CCCC1`, the Potency entry was “inactive”.
Still for that read-out and setting: for `CCCC(=O)CC` the value was “inactive”; for `Oc1ccc(Cl)cc1Sc1cc(Cl)ccc1O`, “inactive”.
On the same count and under the same terms, for `CCOCOCC` the value was “inactive”.
Same read-out and setting: for `CCCC1O[C@@H]2C[C@H]3[C@@H]4CCC5=CC(=O)C=C[C@]5(C)[C@H]4[C@@H](O)C[C@]3(C)[C@]2(C(=O)CO)O1` (stereo partly drawn) the value was “inactive”.
For the molecule `C1C[C@@H]2[C@H]3CC[C@H](C3)[C@@H]2C1`, the Potency result is “inactive”.
On the same count and under the same terms, for `CC(C)C(=O)c1ccccc1` the value was “inactive”; for `Cc1c(C)c2c(c(C)c1O)CCC(C)(COc1ccc(CC3SC(=O)NC3=O)cc1)O2` (stereo not drawn), “inactive”; for `Cc1nc2ccccc2s1`, “inactive”.
For `COCCOCCOCCOCCOCCO`, the Potency entry is “inactive”.
Same read-out and setting: next, `O=C(O)c1cc(-c2ccccc2)nc2ccccc12`: “inactive”.
On the same count and under the same terms, next, `COc1cc(C(=S)N2CCOCC2)ccc1O`: “inactive”; `O=C(O)CCCCCCCCCCCC(=O)O`: “inactive”; `O=S(=O)(O)c1cccc2ccccc12`: “inactive”.
Same read-out and setting: for `COC(=O)CCCCC(=O)O` the value was “inactive”; for `CN(CCOc1ccc(CC2SC(=O)NC2=O)cc1)c1ccccn1` (stereo not drawn), “inactive”.
`O=C(c1ccc(O)cc1O)c1ccc(O)cc1O`: the Potency entry was “inactive”.
Still for that read-out and setting: for `O=C(CCNNC(=O)c1ccncc1)NCc1ccccc1` the value was “inactive”; for `O=C(O)c1cc(O)c(O)c(O)c1`, “inactive”; for `NCCc1ccc(O)c(O)c1`, “inactive”.
Still for that read-out and setting: next, `O=C(O)c1ccc(CO)o1`: “inactive”; `O=C(O)CSCC(=O)NC1CCSC1=O` (stereo not drawn): “inactive”.
